Screens deposited in PubChem BioAssay by several laboratories.
CSC inhib: cancer stem cell viability inhibitors, primary screen, luminescence. cancer stem cell-like cells viability. 300,000 compounds, 1.1% hits. inhibition, % at 7.5 µM; in the data active means inhibition above about 75%; tested in HMLE shEcad cells
MPTP inh: mitochondrial permeability transition pore inhibitors, primary screen, biochemical, isolated mouse mitochondria, absorbance; 360,000 compounds, 1.4% hits; inhibition, % at 10 µM; Ca2+ swelling absorbance, 30 min; AID 602449, 2012;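 active means inhibition of 50% or more, scaled per plate between neutral and stimulator controls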;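 further: 0% = DMSO wells given calcium and 100% = 1 mM EGTA wells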
SKKanGAS inh: S. pyogenes SKKanGAS growth inhibitors in kanamycin, primary screen, streptokinase expression inhibitor project, SKKanGAS strain, BacTiter-Glo luminescence; inhibition, % at 7.5 µM; 6 h; 300,000 compounds, 1.3% hits;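 active means mean replicate score, as percent of positive control median, at least 50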;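 further: strain carries kanamycin resistance gene driven by streptokinase promoter and grows in 40 µg/ml kanamycin; loss of luminescence reflects streptokinase promoter inhibition or plain growth inhibition; 0% = median of DMSO wells and 100% = positive control at its reference dose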
Beta cell apopt: inhibitors of cytokine-induced beta cell apoptosis, primary screen, luminescence; protection from apoptosis, % (no concentration beside the values); AID 435005, 2010; 300,000 compounds, 0.8% hits; INS-1E cytokine-induced death, ATP luminescence, 48 h; percent of positive-control rescue, neutral wells zero;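 active means Every replicate reaches about 75%, or at least half do and their mean reaches it too, limit read from the data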;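 further: 0% = cytokine-treated negative control wells and 100% = positive control rescue; higher means more ATP so stronger rescue from cytokine killing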
NR3A LBD binder: binders of NR3A ligand-binding domain, primary screen, biophysical, differential scanning fluorimetry, uHTS | Glutamate receptor ionotropic, NMDA 3A (GRIN3A) ligand-binding domain | NR3A LBD differential scanning fluorimetry, Tm shift; 0% = protein alone, 100% = glycine-bound protein | Tm shift relative to glycine control, % at 25 µM | 340,000 compounds, 2.5% hits | AID 1259313, 2017;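 active means melting temperature shift of at least 10% of the positive control shift, at one fixed dose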
Mdm2-MdmX inh: inhibitors of human Mdm2-MdmX association, primary screen, cell-based, luminescence, split luciferase, SaOS-2, uHTS. 330,000 compounds, 3% hits. SaOS-2 split-luciferase Mdm2/MdmX complementation. Protein Mdm4 (Homo sapiens) + E3 ubiquitin-protein ligase Mdm2 (Homo sapiens), …. inhibition, % at 8 µM;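 active means inhibition of at least 50% at 8 µM in the primary screen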
Target sequence (O15151 whole entry, looked up): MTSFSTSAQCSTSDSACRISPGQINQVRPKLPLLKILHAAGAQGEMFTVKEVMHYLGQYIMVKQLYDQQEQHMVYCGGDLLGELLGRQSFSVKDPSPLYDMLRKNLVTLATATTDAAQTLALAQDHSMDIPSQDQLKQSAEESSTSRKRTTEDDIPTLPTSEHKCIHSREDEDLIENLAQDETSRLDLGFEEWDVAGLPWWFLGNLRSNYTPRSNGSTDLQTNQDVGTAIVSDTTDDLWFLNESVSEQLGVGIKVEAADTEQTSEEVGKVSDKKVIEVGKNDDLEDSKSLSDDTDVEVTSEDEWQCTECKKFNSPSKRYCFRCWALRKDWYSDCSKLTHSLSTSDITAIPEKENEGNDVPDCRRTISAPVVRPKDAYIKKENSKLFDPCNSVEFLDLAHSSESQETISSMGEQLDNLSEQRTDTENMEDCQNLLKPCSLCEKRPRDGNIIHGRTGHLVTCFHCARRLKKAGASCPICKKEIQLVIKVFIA
Target sequence (Q00987 whole entry, looked up): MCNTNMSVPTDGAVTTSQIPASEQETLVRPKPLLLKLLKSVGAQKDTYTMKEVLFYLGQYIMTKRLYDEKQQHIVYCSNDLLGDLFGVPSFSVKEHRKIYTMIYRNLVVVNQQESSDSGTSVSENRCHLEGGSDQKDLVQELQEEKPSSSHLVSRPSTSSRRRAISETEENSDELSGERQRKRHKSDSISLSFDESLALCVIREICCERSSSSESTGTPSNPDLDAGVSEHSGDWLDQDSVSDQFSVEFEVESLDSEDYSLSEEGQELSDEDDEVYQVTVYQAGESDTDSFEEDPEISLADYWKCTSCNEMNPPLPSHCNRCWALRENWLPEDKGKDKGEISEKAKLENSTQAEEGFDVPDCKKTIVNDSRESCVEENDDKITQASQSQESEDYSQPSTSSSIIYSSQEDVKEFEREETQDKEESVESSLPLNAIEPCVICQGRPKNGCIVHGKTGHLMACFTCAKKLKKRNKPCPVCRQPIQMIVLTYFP
MPTP counter: fluorescence retest of MPTP screen hits in isolated mitochondria, single concentration. shares compounds with MPTP inh. membrane potential, Rhodamine 123 fluorescence. inhibition, % at 10 µM. 5,000 compounds, 78% hits; in the data active means inhibition above about 22%;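 further: 0% = DMSO vehicle and 100% = positive control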
An asterisk follows results filed as active; . = no result given. Hits are enriched below; roughly 6.9% of the tested compounds scored in any of these assays.

SMILES	CSC inhib	MPTP inh	SKKanGAS inh	Beta cell apopt	NR3A LBD binder	Mdm2-MdmX inh	MPTP counter
COc1ccc(C(Nc2ccccn2)c2oc(CO)cc(=O)c2O)cc1 (centres undefined)	0	96*	-2	-5	-7	7	-11
CNc1nc(NN)nc(Nc2ccccc2)n1	-1	-1	27	1	-3	9	.
CC1CCCCC1NC(=S)Nc1ccc(Cl)cc1Cl (centres undefined)	14	93*	10	1	-2	-59	87*
O=C(N/N=C/c1ccc(Cl)c([N+](=O)[O-])c1)c1ccc2c(c1)OCCO2	.	2	.	.	-3	.	.
Cc1cc(=O)c(C(=O)O)nn1-c1ccccc1Cl	-8	-2	2	-3	-1	-15	.
CCCCn1c(C)nc2cc(S(=O)(=O)N3CCOCC3)ccc21	-14	0	.	-4	1	7	.
COc1ccc(NC(=O)c2cccc(S(=O)(=O)Nc3ccc(Br)cc3)c2)cn1	20	97*	14	-4	22*	6	80*
Nc1nc(-c2ccc(Br)cc2)cs1	14	-4	3	-11	-2	-68	.
COc1ccc(/C=C/c2nc(-c3ccccc3O)n(-c3ccccc3)n2)cc1	12	4	2	0	-22	-3	.
Cc1ccc(CNC(=S)NC2CCC(C(C)(C)C)CC2)cc1 (centres undefined)	21	51*	66*	5	5	23	106*
CN(C)Cc1c(C(=O)N/N=C/c2cccc(OCc3ccccc3)c2)nnn1-c1nonc1N	-8	65*	9	-7	5	-15	80*
O=C(Nc1ccc([N+](=O)[O-])cc1)NN1CCCCCC1	.	102*	.	.	-1	.	87*
NC(=S)Nc1nc2ccccc2[nH]c1=O	-6	.	2	-7	.	11	.
Cc1cccc(/C=C(\c2nc3ccccc3[nH]2)S(=O)(=O)c2ccccc2)c1	.	1	3	.	-2	.	.
COc1ccc(NC(=O)C2Cc3c(-c4ccc5c(c4)OCO5)ccnc3O2)cc1OC (centres undefined)	.	96*	.	.	.	.	89*
O=c1c(Cl)c(NCc2ccco2)cnn1C12CC3CC(CC(C3)C1)C2	-2	2	-5	2	-1	15	.
Cc1[nH]n(-c2ncc(-c3ccc(Cl)cc3)s2)c(=O)c1C(c1ccc(Cl)cc1)C(C#N)C#N (centres undefined)	96*	98*	97*	-2	17*	-21	1
Cc1cccc(N2N=C(C(=O)O)CCC2=O)c1	-4	1	-1	0	0	-27	.
N#Cc1ccc(NC(=O)N2CCC(c3nc4c(nnn4Cc4cccc(Cl)c4)c(=O)[nH]3)CC2)cc1	-2	56*	17	-13	4	7	28*
CN1C(C(=O)NCc2ccco2)CC2Cn3c(nc4cc(Cl)c(Cl)cc43)C21 (centres undefined)	0	-2	4	2	1	22	.
COc1ccc(NS(=O)(=O)c2ccc(N3CCCC3)c(N)c2)cc1	-11	78*	3	48	1	14	84*
